Laboratory results from PubChem BioAssay.
Values joined by “and” are separate entries in the source; they are usually repeats but may differ in a detail not shown here. Equal values may be shown once. Unmarked numbers belong to inactive results. Active and inactive are the calls of the source.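 Rule for the calls, unless noted: active = at least 20% inhibition of 6-phosphogluconate dehydrogenase activity; inactive = the rest.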

tested on: not listed separately; assay: decreased DLD-1 cellular survival, CellTiter-Glo luminescent readout, NPC compound collection, primary HTS (AID 1117346;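 active = compounds that lower survival of DLD-1 colon cancer cells in the luminescence readout, no cutoff given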); settings: DLD-1 viability, CellTiter-Glo luminescence; at 20 µM (top of the series)

Row | SMILES | viability decrease (inhibition)
1 | COC(=O)C(Cl)C(=O)OC | 3.4%
2 | CN1C[C@H](CNC(=O)OCc2ccccc2)C[C@@H]2c3cccc4c3c(cn4C)C[C@H]21 | 92.2% (active)
3 | COc1ccc2c(c1OC)C(=O)O[C@H]2[C@@H]1c2cc3c(cc2CCN1C)OCO3 | -6.5%
4 | O=C1NCN(c2ccccc2)C12CCN(CCCOc1ccc(F)cc1)CC2 | 87.1% (active)
5 | CN(C)C(=S)SSC(=S)N(C)C | 59.7% (active)
6 | Fc1cc(Br)ccc1CBr | 9.1%
7 | CC(C)(C)c1ccc(O)cc1 | 4.65%

target: 6-phosphogluconate dehydrogenase, decarboxylating (Homo sapiens) (UniProt P52209); assay: 6PGD enzyme inhibitors, primary screen, biochemical, human, recombinant enzyme, NADPH absorbance (AID 1159550); settings: recombinant 6PGD, NADPH absorbance 341 nm; at 10 µM; hits give high values
Sequence (P52209 whole entry, looked up): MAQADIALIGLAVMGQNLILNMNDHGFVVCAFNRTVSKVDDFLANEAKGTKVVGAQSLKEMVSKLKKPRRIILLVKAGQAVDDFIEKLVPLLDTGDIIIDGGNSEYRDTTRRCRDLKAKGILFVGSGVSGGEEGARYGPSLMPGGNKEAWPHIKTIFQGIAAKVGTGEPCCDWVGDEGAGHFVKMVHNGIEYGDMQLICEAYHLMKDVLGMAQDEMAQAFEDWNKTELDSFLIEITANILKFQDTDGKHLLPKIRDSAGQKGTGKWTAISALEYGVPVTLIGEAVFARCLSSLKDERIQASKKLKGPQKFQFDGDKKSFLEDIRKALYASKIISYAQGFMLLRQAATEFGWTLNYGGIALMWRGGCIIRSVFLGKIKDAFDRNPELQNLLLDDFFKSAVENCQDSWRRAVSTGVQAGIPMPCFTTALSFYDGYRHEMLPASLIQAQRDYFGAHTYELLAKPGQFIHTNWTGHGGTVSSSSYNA

Row | SMILES | inhibition [%]
8 | C=C(C)[C@H]1Cc2c(ccc3c(=O)c4c(oc23)COc2cc(OC)c(OC)cc2-4)O1 | -6.24
9 | O=S1OCC2C(CO1)C1(Cl)C(Cl)=C(Cl)C2(Cl)C1(Cl)Cl (centres undefined) | 5.97
10 | COC1C(O)C(O[C@H]2CC[C@]3(C=O)C4C(OC(C)=O)C[C@]5(C)[C@@H](C6=CC(=O)OC6)CC[C@]5(O)C4CC[C@]3(O)C2)OC(C)C1OC(C)=O (some centres undefined) | 10.3
11 | COP(=O)(OC)OC(Br)C(Cl)(Cl)Br (centres undefined) | -10.9
12 | CCOP(=S)(OCC)SCCSCC | 3.96
13 | CC(=O)O[C@@H]1[C@H]2CC[C@H]3[C@@](C)(O)[C@@H]4C[C@H](O)C(C)(C)[C@@]4(O)[C@H](O)C[C@@]13C[C@@]2(C)O | 8.37
14 | CNC(=O)Oc1cccc2c1OC(C)(C)O2 | -4.88
15 | CO[C@H]1[C@H](O)[C@H](O[C@H]2CC[C@]3(C)C4CC[C@]5(C)[C@@H](C6=CC(=O)OC6)CC[C@]5(O)C4CC[C@@H]3C2)O[C@@H](C)[C@@H]1O (some centres undefined) | 11.3
16 | CCc1cccc(CC)c1N(COC)C(=O)CCl | -1.98
17 | CN1C[C@H](CNC(=O)OCc2ccccc2)C[C@@H]2c3cccc4c3c(cn4C)C[C@H]21 | -7.03
18 | COc1ccc2c(c1OC)C(=O)O[C@H]2[C@@H]1c2cc3c(cc2CCN1C)OCO3 | -1.62
19 | CN(C)C(=S)SSC(=S)N(C)C | -10.3
20 | CCCCSP(=O)(SCCCC)SCCCC | 10.6
21 | O=C(CC[N+](=O)[O-])OC[C@H]1O[C@@H](O)[C@H](OC(=O)CC[N+](=O)[O-])[C@@H](OC(=O)CC[N+](=O)[O-])[C@@H]1OC(=O)CC[N+](=O)[O-] | 0.279
22 | CC(C)=CCC[C@]1(C)C=Cc2c(O)c3c(c(CC=C(C)C)c2O1)O[C@]12C(=C[C@@H]4C[C@H]1C(C)(C)O[C@@]2(C/C=C(/C)C(N)=O)C4=O)C3=O | -5.75
23 | CO[C@H]1C[C@H](O[C@H]2CC[C@]3(C=O)[C@H]4CC[C@]5(C)[C@@H](C6=CC(=O)OC6)CC[C@]5(O)[C@@H]4CC[C@]3(O)C2)O[C@H](C)[C@H]1O | -5.2
24 | CC(=O)O[C@H]1CC[C@@]2(C)[C@@H](CC[C@@H]3[C@@H]2CC[C@]2(C)C(=O)CC[C@@H]32)C1 | 0.969
25 | Clc1ccc(Cl)cc1 | 7.33
26 | C#CCOS(=O)OC1CCCCC1Oc1ccc(C(C)(C)C)cc1 (centres undefined) | -21.1
27 | CCOP(=S)(OCC)SCSCC | 7.84
28 | Cn1c(=O)c2c(ncn2CCCl)n(C)c1=O | -2.23
29 | CC(=O)OC1CC2(C)C(c3ccoc3)CC3OC32C2(C)C(=O)C(O)=C3C(C)(C)C(=O)C=CC3(C)C12 (centres undefined) | 9.52
30 | COP(=S)(OC)Oc1ccc(Sc2ccc(OP(=S)(OC)OC)cc2)cc1 | -4.06
31 | CCC(=O)Nc1ccc(Cl)c(Cl)c1 | -20.3
32 | COc1ccc(C(c2ccc(OC)cc2)C(Cl)(Cl)Cl)cc1 | -1.01
33 | CC(C)OC(=O)Nc1cccc(Cl)c1 | -6.1
34 | CC(C)N(C(=O)CCl)c1ccccc1 | -9.5
35 | CC1(C)C(O)CC(O)C2(C)C1CC(O)C1(C)C2CCC2(C)C(c3ccoc3)OC(=O)C3OC321 (centres undefined) | -7.21
36 | C[C@]12CC[C@H](O)C[C@H]1CC[C@@H]1[C@@H]2[C@H](O)C[C@]2(C)[C@@H](C3=CC(=O)OC3)CC[C@]12O | 11.1

tested on: Aerobactin synthetase IucA (Klebsiella pneumoniae, hypervirulent); assay: IucA enzyme inhibition, biochemical, LOPAC library, absorbance readout (AID 1346212; call rule not given here;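 note: 100% = no compound wells and 0% = no enzyme wells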); settings: IucA enzyme assay, absorbance (OD) readout; hits give low values;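 tested at 8 µM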

Row | SMILES | remaining activity [%]
37 | CN1C[C@H](CNC(=O)OCc2ccccc2)C[C@@H]2c3cccc4c3c(cn4C)C[C@H]21 | 130
38 | COc1ccc2c(c1OC)C(=O)O[C@H]2[C@@H]1c2cc3c(cc2CCN1C)OCO3 | 110
39 | C=CCN1CC[C@]23CCCC[C@H]2[C@H]1Cc1ccc(O)cc13 | 94.8

tested on: not listed separately; assay: sensitizers of A549 cells to miR-34 induction, primary screen, imaging, A549 dox-inducible miR-34, nuclei and caspase counts (AID 1347080;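 active = compounds whose cell count with miR-34 switched on is under 0.7 times the count with it off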); settings: A549 miR-34 inducible, Hoechst nuclei count, 48 h; hits give low values

Row | SMILES | fold change
40 | CN1C[C@H](CNC(=O)OCc2ccccc2)C[C@@H]2c3cccc4c3c(cn4C)C[C@H]21 | 0.705 and 0.866 and 0.969
41 | COc1ccc2c(c1OC)C(=O)O[C@H]2[C@@H]1c2cc3c(cc2CCN1C)OCO3 | 0.977
42 | CN(C)C(=S)SSC(=S)N(C)C | 0.701
43 | COP(=S)(OC)Oc1ccc(Sc2ccc(OP(=S)(OC)OC)cc2)cc1 | 0.838
44 | c1ccc2c(c1)Sc1ccccc1N2CC1CN2CCC1CC2 (centres undefined) | 0.854
